Test results as given in ChEMBL document CHEMBL1961873, “Compounds: GSK PKIS; Assays: Nanosyn kinase panel” (2012).

Assays:
[1] = tested on: Tyrosine-protein kinase ABL1 (Homo sapiens), P00519 [T315I]; conditions: at 1 µM
[2] = tested on: Tyrosine-protein kinase ABL1 (Homo sapiens), P00519 [Y253F]; conditions: at 0.1 µM
[3] = tested on: Tyrosine-protein kinase ABL1 (Homo sapiens), P00519 [Y253F]; conditions: at 1 µM
[4] = target: Tyrosine-protein kinase ABL1 (Homo sapiens) (UniProt P00519); conditions: at 0.1 µM
[5] = target: Tyrosine-protein kinase ABL1 (Homo sapiens) (UniProt P00519); conditions: at 1 µM
[6] = target: ALK tyrosine kinase receptor (Homo sapiens) (UniProt Q9UM73); conditions: at 0.1 µM
[7] = target: ALK tyrosine kinase receptor (Homo sapiens) (UniProt Q9UM73); conditions: at 1 µM
[8] = target: Tyrosine-protein kinase ABL2 (Homo sapiens) (UniProt P42684); conditions: at 0.1 µM
[9] = target: Tyrosine-protein kinase ABL2 (Homo sapiens) (UniProt P42684); conditions: at 1 µM
[10] = target: Tyrosine-protein kinase receptor UFO (Homo sapiens) (UniProt P30530); conditions: at 0.1 µM
[11] = target: Tyrosine-protein kinase receptor UFO (Homo sapiens) (UniProt P30530); conditions: at 1 µM
[12] = target: Tyrosine-protein kinase Blk (Homo sapiens) (UniProt P51451); conditions: at 0.1 µM
[13] = target: Tyrosine-protein kinase Blk (Homo sapiens) (UniProt P51451); conditions: at 1 µM
[14] = target: T1, Cytoplasmic tyrosine-protein kinase BMX (Homo sapiens) (UniProt P51813); conditions: at 0.1 µM
T1 sequence (whole entry): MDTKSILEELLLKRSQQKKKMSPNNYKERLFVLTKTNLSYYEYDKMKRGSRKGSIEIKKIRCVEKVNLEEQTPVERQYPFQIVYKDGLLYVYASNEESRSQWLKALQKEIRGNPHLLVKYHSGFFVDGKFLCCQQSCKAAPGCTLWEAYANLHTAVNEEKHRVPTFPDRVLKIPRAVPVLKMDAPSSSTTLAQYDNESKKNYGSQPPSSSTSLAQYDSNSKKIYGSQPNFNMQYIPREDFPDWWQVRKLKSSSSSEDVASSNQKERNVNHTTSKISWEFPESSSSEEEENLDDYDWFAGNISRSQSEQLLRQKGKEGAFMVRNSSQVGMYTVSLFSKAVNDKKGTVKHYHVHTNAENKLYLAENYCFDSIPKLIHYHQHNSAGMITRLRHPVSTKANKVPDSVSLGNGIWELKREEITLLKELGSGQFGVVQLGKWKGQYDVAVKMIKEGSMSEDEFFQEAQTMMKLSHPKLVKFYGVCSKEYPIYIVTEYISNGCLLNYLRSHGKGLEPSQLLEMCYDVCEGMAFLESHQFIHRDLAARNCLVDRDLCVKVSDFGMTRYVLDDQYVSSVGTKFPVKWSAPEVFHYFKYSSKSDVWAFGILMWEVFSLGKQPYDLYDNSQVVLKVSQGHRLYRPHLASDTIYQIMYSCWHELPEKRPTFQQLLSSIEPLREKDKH

[15] = target: T1, Cytoplasmic tyrosine-protein kinase BMX (Homo sapiens); conditions: at 1 µM
[16] = target: Protein-tyrosine kinase 6 (Homo sapiens) (UniProt Q13882); conditions: at 0.1 µM
[17] = target: Protein-tyrosine kinase 6 (Homo sapiens) (UniProt Q13882); conditions: at 1 µM
[18] = target: Tyrosine-protein kinase BTK (Homo sapiens) (UniProt Q06187); conditions: at 0.1 µM
[19] = target: Tyrosine-protein kinase BTK (Homo sapiens) (UniProt Q06187); conditions: at 1 µM
[20] = target: Tyrosine-protein kinase CSK (Homo sapiens) (UniProt P41240); conditions: at 0.1 µM;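 further: value given is the averaged percent inhibition of CSK kinase activity, from the GSK PKIS kinase inhibitor set screening panel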
Chain of Tyrosine-protein kinase CSK (Homo sapiens) (P41240 2-450 limits assumed): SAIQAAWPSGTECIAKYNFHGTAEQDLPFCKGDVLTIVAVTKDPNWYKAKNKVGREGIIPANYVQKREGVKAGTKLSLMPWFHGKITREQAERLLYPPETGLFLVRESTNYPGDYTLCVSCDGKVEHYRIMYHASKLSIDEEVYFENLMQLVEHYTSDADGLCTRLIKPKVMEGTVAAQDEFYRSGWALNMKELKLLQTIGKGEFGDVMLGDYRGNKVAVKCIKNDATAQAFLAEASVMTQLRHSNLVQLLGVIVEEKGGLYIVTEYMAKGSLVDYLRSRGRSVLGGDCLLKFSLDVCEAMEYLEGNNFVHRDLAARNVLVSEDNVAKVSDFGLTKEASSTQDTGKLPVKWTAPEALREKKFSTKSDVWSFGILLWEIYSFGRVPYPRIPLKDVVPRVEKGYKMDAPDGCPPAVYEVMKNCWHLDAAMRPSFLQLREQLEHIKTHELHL

Chain of Tyrosine-protein kinase BTK (Homo sapiens) (Q06187 whole entry): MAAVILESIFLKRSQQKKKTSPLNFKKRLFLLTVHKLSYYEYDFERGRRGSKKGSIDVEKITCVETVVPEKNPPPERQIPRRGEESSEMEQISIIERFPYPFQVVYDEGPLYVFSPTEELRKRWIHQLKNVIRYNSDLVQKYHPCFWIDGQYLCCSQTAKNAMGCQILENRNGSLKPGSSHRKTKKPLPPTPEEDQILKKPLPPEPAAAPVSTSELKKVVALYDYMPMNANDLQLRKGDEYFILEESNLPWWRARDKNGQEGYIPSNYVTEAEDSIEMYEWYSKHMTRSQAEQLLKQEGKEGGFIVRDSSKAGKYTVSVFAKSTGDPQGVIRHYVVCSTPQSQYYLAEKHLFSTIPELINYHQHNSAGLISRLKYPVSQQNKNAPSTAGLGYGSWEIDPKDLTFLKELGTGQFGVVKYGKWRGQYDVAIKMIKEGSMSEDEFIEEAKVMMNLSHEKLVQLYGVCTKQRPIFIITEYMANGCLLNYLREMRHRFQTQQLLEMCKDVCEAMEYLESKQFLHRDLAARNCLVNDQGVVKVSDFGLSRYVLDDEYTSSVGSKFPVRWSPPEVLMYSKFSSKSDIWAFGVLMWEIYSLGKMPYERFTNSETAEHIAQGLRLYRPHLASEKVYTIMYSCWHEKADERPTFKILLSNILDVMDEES
Chain of Protein-tyrosine kinase 6 (Homo sapiens) (Q13882 whole entry, looked up): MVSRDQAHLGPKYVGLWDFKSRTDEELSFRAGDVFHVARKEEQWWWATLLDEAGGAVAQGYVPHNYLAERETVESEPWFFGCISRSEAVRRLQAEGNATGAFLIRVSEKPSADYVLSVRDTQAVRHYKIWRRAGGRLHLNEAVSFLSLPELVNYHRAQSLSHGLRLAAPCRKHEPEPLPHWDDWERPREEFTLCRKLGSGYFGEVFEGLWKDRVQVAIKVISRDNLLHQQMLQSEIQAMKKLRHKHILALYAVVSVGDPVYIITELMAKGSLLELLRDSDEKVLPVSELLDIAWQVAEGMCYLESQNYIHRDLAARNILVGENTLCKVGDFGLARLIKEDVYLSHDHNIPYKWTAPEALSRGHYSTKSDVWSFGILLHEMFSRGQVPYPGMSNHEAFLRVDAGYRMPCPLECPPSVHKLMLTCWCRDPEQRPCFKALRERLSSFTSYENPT
Chain of Tyrosine-protein kinase ABL2 (Homo sapiens) (P42684 whole entry): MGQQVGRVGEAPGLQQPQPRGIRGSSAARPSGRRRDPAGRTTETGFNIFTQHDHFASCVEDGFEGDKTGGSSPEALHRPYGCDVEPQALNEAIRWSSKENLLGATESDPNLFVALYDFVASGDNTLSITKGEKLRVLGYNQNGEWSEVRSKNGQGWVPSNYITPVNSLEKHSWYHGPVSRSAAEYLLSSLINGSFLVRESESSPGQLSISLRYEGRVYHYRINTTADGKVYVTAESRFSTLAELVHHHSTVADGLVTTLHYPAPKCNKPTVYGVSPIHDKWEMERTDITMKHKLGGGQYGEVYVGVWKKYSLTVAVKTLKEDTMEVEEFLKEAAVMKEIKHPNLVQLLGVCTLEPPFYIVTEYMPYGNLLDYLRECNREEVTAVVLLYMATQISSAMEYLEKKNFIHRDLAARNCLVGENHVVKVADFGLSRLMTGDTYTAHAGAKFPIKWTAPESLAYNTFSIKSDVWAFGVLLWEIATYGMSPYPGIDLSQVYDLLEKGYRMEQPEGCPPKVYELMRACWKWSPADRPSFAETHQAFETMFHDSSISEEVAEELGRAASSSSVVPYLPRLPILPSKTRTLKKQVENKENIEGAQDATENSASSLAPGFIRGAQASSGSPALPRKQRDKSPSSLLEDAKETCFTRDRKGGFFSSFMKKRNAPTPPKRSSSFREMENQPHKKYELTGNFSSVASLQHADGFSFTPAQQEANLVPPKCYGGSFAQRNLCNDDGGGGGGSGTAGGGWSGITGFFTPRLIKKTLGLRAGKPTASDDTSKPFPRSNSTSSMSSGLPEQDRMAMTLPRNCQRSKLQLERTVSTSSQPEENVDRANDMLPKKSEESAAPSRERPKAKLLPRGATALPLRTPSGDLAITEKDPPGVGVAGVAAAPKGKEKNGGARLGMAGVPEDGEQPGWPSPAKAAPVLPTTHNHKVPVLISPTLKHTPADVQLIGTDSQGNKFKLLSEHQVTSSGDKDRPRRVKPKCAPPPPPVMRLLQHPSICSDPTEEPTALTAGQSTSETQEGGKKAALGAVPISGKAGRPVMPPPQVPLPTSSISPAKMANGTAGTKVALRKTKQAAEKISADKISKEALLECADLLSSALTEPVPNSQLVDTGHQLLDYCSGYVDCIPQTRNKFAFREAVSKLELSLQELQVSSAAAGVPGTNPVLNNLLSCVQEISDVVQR
Chain of Tyrosine-protein kinase Blk (Homo sapiens) (P51451 2-505 limits assumed): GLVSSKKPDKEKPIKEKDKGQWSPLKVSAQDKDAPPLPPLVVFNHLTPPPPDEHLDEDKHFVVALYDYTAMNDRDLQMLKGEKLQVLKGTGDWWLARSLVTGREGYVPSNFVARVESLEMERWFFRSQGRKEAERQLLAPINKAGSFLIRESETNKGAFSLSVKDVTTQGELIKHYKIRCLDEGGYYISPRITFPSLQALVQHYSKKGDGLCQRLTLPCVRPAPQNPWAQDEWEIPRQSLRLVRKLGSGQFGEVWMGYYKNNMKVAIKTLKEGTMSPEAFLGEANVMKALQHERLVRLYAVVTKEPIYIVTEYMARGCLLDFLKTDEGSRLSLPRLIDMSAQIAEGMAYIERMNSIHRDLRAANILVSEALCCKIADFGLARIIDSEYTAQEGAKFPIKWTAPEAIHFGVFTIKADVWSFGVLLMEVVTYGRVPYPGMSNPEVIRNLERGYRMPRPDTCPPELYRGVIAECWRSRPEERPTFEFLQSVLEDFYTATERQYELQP
Chain of ALK tyrosine kinase receptor (Homo sapiens) (Q9UM73 19-1620 limits assumed): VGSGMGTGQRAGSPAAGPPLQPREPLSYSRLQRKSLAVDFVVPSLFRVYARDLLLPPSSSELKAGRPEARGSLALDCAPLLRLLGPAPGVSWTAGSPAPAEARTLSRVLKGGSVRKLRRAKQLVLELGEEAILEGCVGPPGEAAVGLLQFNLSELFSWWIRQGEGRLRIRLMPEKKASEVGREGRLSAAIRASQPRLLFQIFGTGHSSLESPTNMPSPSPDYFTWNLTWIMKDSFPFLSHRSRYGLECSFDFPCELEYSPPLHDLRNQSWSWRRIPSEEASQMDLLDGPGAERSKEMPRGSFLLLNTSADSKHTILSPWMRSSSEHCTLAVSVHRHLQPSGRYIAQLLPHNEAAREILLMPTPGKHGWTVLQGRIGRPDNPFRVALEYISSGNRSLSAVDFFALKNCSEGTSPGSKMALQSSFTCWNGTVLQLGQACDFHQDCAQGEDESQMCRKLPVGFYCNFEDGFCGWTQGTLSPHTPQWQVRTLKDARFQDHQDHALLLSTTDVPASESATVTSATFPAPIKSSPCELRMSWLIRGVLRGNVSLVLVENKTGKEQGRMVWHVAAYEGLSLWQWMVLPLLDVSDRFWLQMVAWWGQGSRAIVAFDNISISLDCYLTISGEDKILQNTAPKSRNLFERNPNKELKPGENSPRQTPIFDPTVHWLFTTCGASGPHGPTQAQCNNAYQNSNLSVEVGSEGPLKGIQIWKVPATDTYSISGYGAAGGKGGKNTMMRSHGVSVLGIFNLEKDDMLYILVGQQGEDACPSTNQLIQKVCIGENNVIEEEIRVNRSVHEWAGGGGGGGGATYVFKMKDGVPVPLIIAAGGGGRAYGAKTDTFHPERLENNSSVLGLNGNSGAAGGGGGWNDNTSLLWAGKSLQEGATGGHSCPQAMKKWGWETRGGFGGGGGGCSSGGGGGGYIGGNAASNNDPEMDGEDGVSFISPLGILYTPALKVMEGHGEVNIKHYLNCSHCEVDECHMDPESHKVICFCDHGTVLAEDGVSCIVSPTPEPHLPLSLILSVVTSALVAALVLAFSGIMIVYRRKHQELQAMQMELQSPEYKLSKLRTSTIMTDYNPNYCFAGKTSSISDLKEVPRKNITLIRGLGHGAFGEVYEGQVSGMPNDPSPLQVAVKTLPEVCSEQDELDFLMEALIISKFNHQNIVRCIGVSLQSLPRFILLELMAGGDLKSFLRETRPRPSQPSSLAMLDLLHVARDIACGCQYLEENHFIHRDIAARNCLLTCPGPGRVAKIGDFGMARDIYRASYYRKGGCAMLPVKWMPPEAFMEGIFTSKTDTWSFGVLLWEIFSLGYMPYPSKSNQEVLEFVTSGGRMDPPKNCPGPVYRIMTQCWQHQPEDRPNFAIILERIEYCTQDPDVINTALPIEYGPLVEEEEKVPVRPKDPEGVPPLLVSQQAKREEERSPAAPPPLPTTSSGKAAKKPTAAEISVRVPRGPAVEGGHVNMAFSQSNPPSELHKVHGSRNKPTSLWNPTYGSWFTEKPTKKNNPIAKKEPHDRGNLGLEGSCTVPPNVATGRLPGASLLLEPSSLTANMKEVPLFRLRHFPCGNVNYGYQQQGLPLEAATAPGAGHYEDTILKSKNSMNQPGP

Compound | inhibition [1] [%] | inhibition [2] [%] | inhibition [3] [%] | inhibition [4] [%] | inhibition [5] [%] | inhibition [6] [%] | inhibition [7] [%] | inhibition [8] [%] | inhibition [9] [%] | inhibition [10] [%] | inhibition [11] [%] | inhibition [12] [%] | inhibition [13] [%] | inhibition [14] [%] | inhibition [15] [%] | inhibition [16] [%] | inhibition [17] [%] | inhibition [18] [%] | inhibition [19] [%] | inhibition [20] [%]
CCn1c(-c2nonc2N)nc2c(C#CC(C)(C)O)nc(OCCNC)cc21 | 4.21 | 1.69 | 4.64 | 4.99 | 5.14 | 2.7 | 3.58 | 1.91 | 4.33 | -7.46 | -6.1 | 1.45 | 3.35 | 3.16 | 6.56 | 5.42 | 3.09 | -1.33 | -0.61 | 1.36
CN(c1ccc(NC(=O)Nc2ccc(OC(F)(F)F)cc2)cc1)c1ccnc(Nc2cccc(S(N)(=O)=O)c2)n1 | 86.2 | 39.2 | 81.5 | 14.3 | 71 | 1.46 | 4.22 | 20.2 | 71.9 | -2.29 | 16.2 | 29.4 | 86.3 | 5.28 | 26.1 | 16.1 | 77.1 | 0.33 | 5.19 | 3.6
FC(F)(F)c1ccc(-c2nn3ncccc3c2-c2ccnc(Nc3ccc4c(c3)OCCO4)n2)cc1 | 9.38 | 0.98 | 7.07 | 5.3 | 13.7 | -1.39 | 1.59 | 5.58 | 9.47 | 8.69 | 7.56 | 3.74 | 15.7 | 2.61 | 0.4 | -0.58 | 12 | 0.26 | 7.22 | -0.13
C[C@@H](Oc1cc(-n2cnc3ccc(OC[C@@H](O)CO)cc32)sc1C(N)=O)c1ccccc1Cl | 12.4 | -0.46 | 10.3 | -0.45 | 11.7 | -0.7 | 4.65 | 0.97 | 7.64 | 2.21 | 3.2 | -0.24 | 3.09 | 4.05 | 0.31 | – | -0.38 | -0.29 | -0.5 | -0.73
Nc1nccc(C#Cc2cncnc2Nc2ccc(OCc3cccc(F)c3)c(Cl)c2)n1 | 2.7 | 3.75 | 2.69 | 4.16 | 9.58 | 3.59 | 6.28 | 3.79 | 3.33 | -7.36 | 1.72 | 3.54 | 5.98 | 1.74 | 8.65 | 4.52 | 3.74 | 0.96 | 7.04 | 10.2
CCOc1nccc2c1nc(-c1nonc1N)n2CC | 6.12 | 1.56 | 6.81 | 4.96 | 14.6 | 2.69 | 5.24 | 3.48 | 11.2 | 0.71 | -0.05 | 3.42 | 2.55 | 1.6 | 1.81 | 0.8 | 2.85 | 1.49 | 2.44 | 3.08
Cc1ccc2c(-c3ccnc(Nc4cccc(C(F)(F)F)c4)n3)c(-c3ccccc3)nn2n1 | 20.8 | 12.2 | 53.3 | 7.07 | 36.1 | 3.25 | 3.77 | -9.35 | 33.7 | -5.69 | -3.9 | 12.4 | 68.1 | 7.21 | 38.2 | 15.5 | 70.9 | 0.51 | 5.18 | 4.63
